Among the data in PubChem BioAssay (NCATS) are Potency values, retold here.

Records with an inconclusive call do not appear. Active and inactive are the calls of the source. The call rests on the fitted dose curve; in most records, active means well fitted inhibition curve with a large enough effect; inconclusive means small, poorly fitted or top-dose-only effect; inactive means flat fitted curve, though single readings scatter.

Holding throughout (experiment): qHTS profiling for inhibitors of Plasmodium falciparum proliferation (AID 504749); further: nearly all actives have a fitted effect of over 60% in size
Settings in all cases: P. falciparum in erythrocytes, SYBR Green DNA, 72 h; series mostly up to 28.7 µM
For orientation: Quantitative high-throughput screening tests each substance at several concentrations.

One test relates to AA1029. Put shortly: (§1)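 SYBR Green fluorescence (ex 485 nm, em 535 nm) reports parasite DNA after 72 h compound exposure of infected red cells at 0.3% parasitemia, 2.5% hematocrit; signal normalized to 0.29 uM artemisinin and vehicle wells.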
In another test the test system is CP211. An outline of the steps: as §1
The test system of the next test is CP215. Put shortly:
as §1

For the next test, the system named is CP260. An outline of the steps:
as §1

A further test deals with CP297. An outline of the steps: as §1
A further test concerns CP315. Put shortly:
as §1

In the next test the test system is CP335. Put shortly: as §1
Another test relates to DFO2036. An outline of the steps:
as §1

The next test deals with FAB9. An outline of the steps: as §1
In a further test the test system is ICS. An outline of the steps:
as §1

The subject of a further test is JCK. Put shortly:
as §1

For another test, the system named is N140. An outline of the steps:
as §1

A further test deals with PAD. Put shortly: as §1
Another test concerns PC15. An outline of the steps: as §1
The subject of the next test is PC26. Put shortly: as §1
The test system of another test is TAB109. An outline of the steps: as §1
The next test relates to TAB113. An outline of the steps:
as §1

The test system of a further test is TAB165. Put shortly:
as §1

For a further test, the system named is W2. Put shortly:
as §1

A further test relates to DIV30. An outline of the steps:
as §1
Potency means the concentration at half of the fitted maximal effect.

Turning to `CC1(Cn2ccnn2)[C@H](C(=O)O)N2C(=O)C[C@H]2S1(=O)=O` (stereo partly drawn), the Potency result with AA1029, with CP211, with CP215, with CP260, in the test with CP297 and in the test with CP315 was “inactive” throughout. The Potency entry in the test on CP335, with DFO2036, in the test with FAB9, with ICS, with JCK and in the test on N140 was “inactive” throughout. Further, the Potency entry in the test with PAD, with PC15, with PC26, in the test with TAB109, with TAB113 and with TAB165 was “inactive” each time. The Potency entry in the test with W2 is “inactive”.
Turning to `OCCOC[C@H]1O[C@H](OCCO)[C@H](OCCO)[C@@H](OCCO)[C@@H]1OCCO` (tested in a mixture with another compound), the Potency entry with AA1029, in the test with CP211, with CP215, in the test on CP260, with CP297 and with CP315 was “inactive” each time. Moreover, the Potency entry with CP335, in the test with DFO2036, in the test with DIV30, in the test on FAB9, in the test on ICS and in the test on JCK was “inactive” each time. The Potency entry in the test on N140, in the test on PAD, in the test on PC15, with PC26, with TAB109 and in the test with TAB165 was “inactive” in each case. In the test with W2, the Potency result was “inactive”.
For `COc1cccc(OC)c1C(=O)NC1C(=O)N2C1SC(C)(C)C2C(=O)O` (stereo not drawn), the Potency entry in the test with AA1029, with CP211, in the test with CP215, with CP260, in the test with CP297 and in the test on CP315 was “inactive” each time. Further, the Potency entry in the test on CP335, in the test with DFO2036, in the test on DIV30, with FAB9, in the test on ICS and in the test with JCK was “inactive” throughout. In addition, the Potency entry in the test on N140, in the test with PAD, in the test on PC15, in the test on PC26, in the test on TAB109 and in the test with TAB113 was “inactive” throughout. Besides, the Potency result with TAB165 and in the test on W2 was “inactive” throughout.
Take `C=C[C@H]1CN2CCC1C[C@H]2[C@H](O)c1ccnc2ccc(OC)cc12` (stereo partly drawn): the Potency was 891 nM (active) with AA1029; 1350 nM (active) with CP211; 1200 nM (active) in the test on CP215; 708 nM (active) with CP260; 1690 nM (active) in the test on CP297; 1690 nM (active) in the test on CP315. In addition, the Potency is 849 nM (active) in the test with CP335; 631 nM (active) with DFO2036; 953 nM (active) with DIV30; 794 nM (active) in the test with FAB9; 282 nM (active) in the test on ICS; 10000 nM (active) with JCK. For the same molecule, the Potency in the test on N140 is 631 nM (active); with PAD it was 891 nM (active); in the test on PC15, 447 nM (active); in the test on PC26, 601 nM (active); in the test on TAB109, 501 nM (active); in the test on TAB113 it was 708 nM (active). Also, the Potency was 1120 nM (active) in the test on TAB165 and 338 nM (active) with W2.
`NC[C@@H]1O[C@H](OC2[C@@H](CO)O[C@@H](OC3[C@H](O)[C@H](N)C[C@H](N)[C@H]3OC3O[C@H](CO)[C@@H](O)[C@H](O)[C@@H]3N)[C@H]2O)C(N)[C@H](O)[C@@H]1O` (stereo partly drawn): the Potency entry with AA1029, in the test on CP211, in the test on CP215, in the test with CP260, in the test with CP297 and in the test with CP315 was “inactive” throughout. The Potency result in the test with CP335, in the test with DFO2036, in the test on DIV30, with FAB9, with ICS and in the test with JCK was “inactive” in each case. Moreover, the Potency result with N140, in the test on PAD, in the test on PC15, in the test on PC26, in the test on TAB109 and in the test on TAB113 was “inactive” in each case. Besides, the Potency result in the test with TAB165 and in the test with W2 was “inactive” each time.
For `CCCCCCCCCCCC(=O)OCC(O)C1OCC(O)C1O` (stereo not drawn), the Potency result in the test on AA1029, with CP211, with CP215, with CP260, with CP297 and with CP315 was “inactive” each time. Also, the Potency entry in the test on CP335, in the test on DFO2036, in the test with DIV30, with FAB9, in the test with ICS and with JCK was “inactive” each time. The Potency result in the test with N140, in the test on PAD, with PC15, in the test with PC26, with TAB109 and with TAB113 was “inactive” throughout. Besides, the Potency entry in the test on TAB165 and in the test on W2 was “inactive” each time.
